Results filed as inconclusive are left out. Entries that show only a call come without a potency. Active and inactive are the calls of the source. The call rests on the fitted dose curve; in most records, active means well fitted cell-killing curve with a large enough effect in the repeat runs; inconclusive means weak or mixed curves, or effect the other way; inactive means flat fitted curve, though single readings scatter.
Experiment: qHTS RealTime-Glo MT Cell Viability Assay in HepG2 cells - 40 hour (AID 1224870); further: nearly all actives have a fitted effect of over 50% in size
Conditions: RealTime-Glo luminescence; series mostly up to 76.8 µM
Method in brief: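 HepG2 cells mixed with RealTime-Glo MT reagents (NanoLuc plus cell-permeant prosubstrate) were seeded at 600 cells/well, incubated 5 h at 37 C/5% CO2, then pinned with compounds in DMSO; nonlytic luminescence tracked viability during 40 h treatment.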
Potency means the concentration at half of the fitted maximal effect.

| SMILES | Potency |
| --- | --- |
| OCC1CC=CCC1 (centres undefined) | inactive |
| Cc1c(C(=O)NN2CCCCC2)nn(-c2ccc(Cl)cc2Cl)c1-c1ccc(Cl)cc1 | inactive |
| NC(=O)Cn1c(=O)cc(CCN2CCN(c3nccc4sccc34)CC2)c2ccc(F)cc21 | inactive |
| CC(CCO)CCc1ccccc1 (centres undefined) | inactive |
| Cc1nccn1-c1ccc(Sc2cccc(C3(C(N)=O)CCOCC3)c2)cc1 | inactive |
| CCCc1c(OCCCOc2ccc(OCC(=O)O)cc2)ccc(C(C)=O)c1O | inactive |
| CCC(=O)Oc1ccc(/C(CC)=C(\CC)c2ccc(OC(=O)CC)cc2)cc1 | inactive |
| C[Si](NC1CCCCC1)(NC1CCCCC1)NC1CCCCC1 | inactive |
| C[N+](C)(C)CCOC(N)=O | inactive |
| CCOC(=O)N1CCC(n2c(=O)[nH]c3cc(Cl)ccc32)CC1 | inactive |
| C(=C\c1ccccc1)/CN1CCN(C(c2ccccc2)c2ccccc2)CC1 | inactive |
| C=CC(C)(C)CC(=O)OC | inactive |
| COCCOC(=O)C1=C(C)NC(C)=C(C(=O)OC/C=C/c2ccccc2)C1c1cccc([N+](=O)[O-])c1 (centres undefined) | inactive |
| Brc1cc(-c2ccc(Br)c(Br)c2Br)cc(Br)c1Br | inactive |
| CCCCCCCCCCCC(=O)[O][Sn]([CH2]CCC)([CH2]CCC)[O]C(=O)CCCCCCCCCCC | 19 µM (active) |
| CCC(Cc1ccccc1)(C(=O)c1ccc(N2CCOCC2)cc1)N(C)C (centres undefined) | inactive |
| CCCCC1C(=O)N(c2ccccc2)N(c2ccc(O)cc2)C1=O (centres undefined) | 23.9 µM (active) |
| CCC(C(=O)OCCN(CC)CC)c1ccccc1 (centres undefined) | inactive |
| CCC1(C)CC(=O)NC1=O (centres undefined) | inactive |

From PubChem BioAssay (Tox21)
